Test results taken from PubChem BioAssay (Tox21).
Activity calls are given as the source filed them. Unless noted, calls follow the shape of the dose curve; as a rule, active = well fitted curve in the direction sought with a large enough effect in the repeat runs; inconclusive = weak or mixed curves; inactive = no such curve, though single readings can be large; an effect the other way counts as inactive or inconclusive.

How the values were obtained:
[1] = qHTS assay for small molecule agonists of the p53 signaling pathway (AID 651631; calls by dose curve; also: nearly all actives have a fitted effect of over 15% in size; also: potency is read from the fitted curve at half-maximal effect)
Method in brief: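 Read-out is beta-lactamase FRET fluorescence measured 2 h after substrate addition at room temperature, in HCT-116 cells with a p53 response element-driven reporter exposed to compounds for 16 h at 37 °C.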

[2] = qHTS assay for small molecule agonists of the p53 signaling pathway - cell viability (AID 651633; calls by dose curve;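 also: p53RE-bla HCT reporter cells with a stable beta-lactamase p53 reporter; nearly all actives have a fitted effect of over 30% in size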)
Method in brief: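 Viability counter-read: CellTiter-Glo luminescence (30 min, room temperature) in the same p53RE-bla plates. These plates had been exposed to compounds for 16 h at 37 C.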

[3] = qHTS assay for small molecules that induce genotoxicity in human embryonic kidney cells expressing luciferase-tagged ATAD5 - cell viability (AID 651634; calls by dose curve; also: nearly all actives have a fitted effect of over 25% in size; also: potency is read from the fitted curve at half-maximal effect)
Method in brief: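 Here HEK293T cells with the ATAD5 luciferase reporter are incubated with test compounds for 15.5 hr, and cytotoxicity is then gauged by measuring protease activity in live cells using fluorescence.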

[4] = qHTS assay for small molecule disruptors of the mitochondrial membrane potential - cell viability (AID 720634; calls by dose curve;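 also: human HepG2 liver cancer cells; nearly all actives have a fitted effect of over 20% in size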)
Method in brief: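 Viability of HepG2 cells is scored from ATP content by luminescence; cells are exposed to compound for 1 hr at 37 C and 5% CO2, then dosed with m-MPI dye before the CellTiter-Glo reagent.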

[5] = qHTS assay for small molecule disruptors of the mitochondrial membrane potential (AID 720635)
Method in brief: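 Mitochondrial membrane potential tracked with Mito-MPS dye, red aggregates (ex 540/em 590 nm) against green monomers (ex 490/em 535 nm). Compound treatment 1 hr at 37C, dye 30 min in HepG2.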

[6] = qHTS assay to test for compound auto fluorescence at 590 nm (red) in HepG2 cells (AID 720674)
Method in brief: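 1 hr compound incubation on HepG2 cells, 37 C, 5% CO2; plate read ex 540 nm / em 590 nm; intensities reported as Rose Bengal sodium equivalents.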

[7] = qHTS assay to test for compound auto fluorescence at 590 nm (red) in HEK293 cells (AID 720679)
Method in brief: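 Autofluorescence equivalency to Rose Bengal sodium, 540/590nm, in HEK293 cells exposed overnight to 23 nL compound per well.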

[8] = qHTS assay to test for compound auto fluorescence at 535 nm (green) in HEK293 cells (AID 720680)
[9] = qHTS assay to test for compound auto fluorescence at 460 nm (blue) in HEK293 cell free culture (AID 720681)
Method in brief: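 Blue fluorescence (Ex 405/Em 460 nm, triamterene-equivalent) was read immediately after pin transfer of compound or DMSO into medium (DMEM, 10% FBS) without cells.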

[10] = qHTS assay to test for compound auto fluorescence at 590 nm (red) in HEK293 cell free culture (AID 720683)
Method in brief: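 Red-channel autofluorescence of compounds in culture medium (DMEM, 10% FBS), no cells, measured at 540/590 nm. Rose Bengal sodium is the reference fluorophore for equivalence.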

[11] = qHTS assay to test for compound auto fluorescence at 590 nm (red) in HepG2 cell free culture (AID 720684)
Method in brief: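 No cells present: MEM + 10% FBS only. Compound pinned in, red label read (540/590 nm). Activity = fluorescence equivalent to Rose Bengal sodium.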

[12] = qHTS assay to test for compound auto fluorescence at 460 nm (blue) in HepG2 cell free culture (AID 720685)
Method in brief: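 Cell-free plates of MEM plus 10% FBS received 23 nL compound or DMSO vehicle; blue-channel (405/460 nm) intensity scored against triamterene as reference fluorophore.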

[13] = qHTS assay to test for compound auto fluorescence at 535 nm (green) in HepG2 cell free culture (AID 720686)
[14] = qHTS assay to test for compound auto fluorescence at 460 nm (blue) in HepG2 cells (AID 720687)
Method in brief: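 Blue-channel autofluorescence (Ex/Em 405/460 nm, triamterene-equivalent) was measured after 1 hr compound exposure at 37 C, 5% CO2. Cells were HepG2, plated overnight at 37 C in MEM plus 10% FBS.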

[15] = biological target: Glucocorticoid receptor (Homo sapiens) (UniProt P04150); assay: qHTS assay to identify small molecule agonists of the glucocorticoid receptor (GR) signaling pathway (AID 720691; active = well fitted activation curve with a large enough effect in the signal ratio in the repeat runs, not every such curve was filed as active; inconclusive = weak or mixed curves, or effect the other way; inactive = no such curve, though single readings can be large or run the other way; the % refers to the signal ratio; also: potency is read from the fitted curve at half-maximal effect); details: GR-bla HeLa, beta-lactamase reporter ratio, 18 h; activation: at 62.4 µM (top of the series) unless noted
Glucocorticoid receptor (Homo sapiens), sequence (P04150 whole entry, looked up): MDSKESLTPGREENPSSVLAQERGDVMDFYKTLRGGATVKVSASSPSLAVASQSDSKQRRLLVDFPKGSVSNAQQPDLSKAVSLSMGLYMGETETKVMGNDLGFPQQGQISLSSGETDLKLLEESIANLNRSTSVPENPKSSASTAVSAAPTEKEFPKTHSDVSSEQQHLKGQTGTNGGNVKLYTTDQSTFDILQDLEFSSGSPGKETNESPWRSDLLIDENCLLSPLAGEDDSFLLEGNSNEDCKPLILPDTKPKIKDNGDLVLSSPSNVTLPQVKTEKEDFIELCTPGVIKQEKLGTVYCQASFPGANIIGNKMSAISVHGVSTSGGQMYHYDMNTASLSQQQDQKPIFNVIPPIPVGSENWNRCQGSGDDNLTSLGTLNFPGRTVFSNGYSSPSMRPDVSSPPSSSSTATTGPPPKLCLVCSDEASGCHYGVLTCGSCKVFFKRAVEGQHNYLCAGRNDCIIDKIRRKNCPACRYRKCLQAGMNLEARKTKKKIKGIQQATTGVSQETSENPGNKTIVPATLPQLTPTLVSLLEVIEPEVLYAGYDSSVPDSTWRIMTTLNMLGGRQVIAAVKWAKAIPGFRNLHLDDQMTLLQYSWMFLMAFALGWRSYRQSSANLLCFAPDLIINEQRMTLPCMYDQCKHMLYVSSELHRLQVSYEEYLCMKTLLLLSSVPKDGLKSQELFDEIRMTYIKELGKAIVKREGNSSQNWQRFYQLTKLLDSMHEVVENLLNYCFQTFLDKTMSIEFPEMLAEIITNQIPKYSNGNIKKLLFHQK
Method in brief: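 Compounds in DMSO, alongside positive controls, were added to GR-bla HeLa reporter cells and incubated 18 h at 37 C; GRE-driven beta-lactamase was detected by fluorescence after 2 h with FRET substrate at room temperature.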

[16] = biological target: Glucocorticoid receptor (Homo sapiens) (UniProt P04150); assay: qHTS assay to identify small molecule antagonists of the glucocorticoid receptor (GR) signaling pathway (AID 720692; active = well fitted inhibition curve with a large enough effect in the signal ratio in the repeat runs, not every such curve was filed as active; inconclusive = weak or mixed curves, or effect the other way; inactive = no such curve, though single readings can be large or run the other way; the % refers to the signal ratio; also: potency is read from the fitted curve at half-maximal effect)
Method in brief: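 In a 1536-well cell format, compounds were added 4 h after seeding GR-bla HeLa cells, together with dexamethasone at 5 nM final; reporter activity was measured by FRET-substrate fluorescence following 18 h at 37 C.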

[17] = qHTS assay for small molecules that induce genotoxicity in human embryonic kidney cells expressing luciferase-tagged ATAD5 (AID 651632); also: nearly all actives have a fitted effect of over 15% in size; also: potency is read from the fitted curve at half-maximal effect
Method in brief: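 DMSO vehicle served as the control. HEK293T reporter cells, 16 hr at 37C, then 30 min Amplite at room temperature; ATAD5 induction is measured as luciferase activity.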

[18] = qHTS assay to test for compound auto fluorescence at 460 nm (blue) in HEK293 cells (AID 720678)
Method in brief: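 Auto fluorescence in the blue band was quantified as triamterene equivalency. HEK293 cells were seeded at 2,000/well, dosed after a 4-5 hr attachment, and kept overnight at 37C before the 405/460 nm reading.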

[19] = qHTS assay to test for compound auto fluorescence at 535 nm (green) in HEK293 cell free culture (AID 720682)
Method in brief: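 Fluorescein serves as the green reference fluorophore; each compound's intrinsic emission at 535 nm (excitation 485 nm) is reported as an equivalent amount of that dye, measured in serum-containing DMEM without cells.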

[20] = qHTS assay to test for compound auto fluorescence at 535 nm (green) in HepG2 cells (AID 720675)

Measured: Potency

O=C1CCC(=O)O1
inactive: [1] | [2] | [3] | [4] | [5] | [6] | [7] | [8] | [9] | [10] | [11] | [12] | [13] | [14] | [15] | [16]

CC1=CC[C@H](C(C)C)C=C1
inactive: [1] | [17] | [2] | [3] | [18] | [7] | [8] | [9] | [19] | [10] | [11] | [12] | [13] | [14]

CC(C)OC(=O)C(C)N(C(=O)c1ccccc1)c1ccc(F)c(Cl)c1 (stereo not drawn)
inactive: [1] | [17] | [2] | [20] | [7] | [8] | [9] | [10] | [11] | [12] | [13] | [14]
active: [16] 43.6 µM

OCCNCc1ccccc1
inactive: [1] | [2] | [3] | [4] | [6] | [20] | [7] | [8] | [9] | [19] | [10] | [11] | [12] | [13] | [14] | [15] | [16]

COc1cc(C(=O)OCCCN2CCCN(CCCOC(=O)c3cc(OC)c(OC)c(OC)c3)CC2)cc(OC)c1OC
active: [17] 8.41 µM
inactive: [1] | [3] | [4] | [6] | [20] | [18] | [7] | [8] | [9] | [10] | [11] | [13] | [14] | [16]

CCN(CC)CCNc1ccc(CNC=O)c2sc3ccc(OC)cc3c(=O)c12
active: [1] 6.86 µM | [3] 4.86 µM | [15] 49 µM [inconclusive]
inactive: [2] | [4] | [6] | [18] | [7] | [8] | [9] | [19] | [10] | [11] | [12] | [14]

CCCn1cnc2c1c(=O)n(CCCCC(C)=O)c(=O)n2C
inactive: [1] | [2] | [3] | [4] | [5] | [6] | [20] | [18] | [7] | [8] | [9] | [19] | [10] | [11] | [12] | [13] | [14] | [15] | [16]

CCC(C)O (stereo not drawn)
inactive: [1] | [2] | [3] | [4] | [6] | [20] | [7] | [9] | [10] | [11] | [12] | [13] | [14] | [16]
